Test results reported in PubChem BioAssay (EPA / NIEHS).
Calls of active or inactive are those of the source. The calls were made as follows: active = hit-call score of the fitted dose curve at least 0.9, where 1 is the maximum; inactive = score below 0.9.

Assays:
[1] = read-out: Monokine induced gamma interferon (MIG), CXCL9 (gene 4283); test: BSK_hDFCGF_MIG: BioMAP Diversity Plus: hDFCGF Assay for Monokine induced gamma interferon (MIG) Biomarker Activity (AID 2283063); details: primary human foreskin fibroblasts; actives raise or lower the signal
Outline: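 ELISA read-out of MIG from primary human dermal fibroblasts 24 h post-dosing. Gain or loss of signal fitted bidirectionally, DMSO as baseline.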

[2] = read-out: Matrix Metallopeptidase 1 (MMP1), MMP1 (gene 4312); test: BSK_hDFCGF_MMP1: BioMAP Diversity Plus: hDFCGF Assay for Matrix Metallopeptidase 1 (MMP1) Biomarker Activity (AID 2283064); details: primary human foreskin fibroblasts; actives raise or lower the signal
Outline: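 hDFCGF primary fibroblasts (human foreskin); chemical added; 24 h; MMP1 by ELISA; bidirectional fit vs DMSO.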

[3] = read-out: Vascular cell adhesion molecule 1 (VCAM1), VCAM1 (gene 7412); test: BSK_hDFCGF_VCAM1: BioMAP Diversity Plus: hDFCGF Assay for Vascular cell adhesion molecule 1 (VCAM1) Biomarker Activity (AID 2283065); details: primary human foreskin fibroblasts; actives raise or lower the signal;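 as to AC50: VCAM-1 protein level quantified by ELISA after 24 h chemical exposure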
Outline: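 Primary human foreskin fibroblasts (hDFCGF system) were dosed with chemical and VCAM-1 was measured by ELISA 24 h later. Bidirectional curve fitting used DMSO as negative control and activity baseline.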

[4] = read-out: Plasminogen activator inhibitor-1 (PAI1), SERPINE1 (gene 5054); test: BSK_hDFCGF_PAI1: BioMAP Diversity Plus: hDFCGF Assay for Plasminogen activator inhibitor-1 (PAI1) Biomarker Activity (AID 2283066); details: primary human foreskin fibroblasts; actives raise or lower the signal
Outline: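 Human foreskin fibroblasts in the hDFCGF system were dosed with compound for 24 h; PAI-1 was quantified by ELISA. Bidirectional curve fitting used DMSO as negative control and baseline.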

[5] = read-out: Intercellular Adhesion Molecule 1 (ICAM1), ICAM1 (gene 3383); test: BSK_KF3CT_ICAM1: BioMAP Diversity Plus: KF3CT Assay for Intercellular Adhesion Molecule 1 (ICAM1) Biomarker Activity (AID 2283067); details: primary human keratinocytes with fibroblasts; actives raise or lower the signal
Outline: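 Human keratinocyte plus foreskin fibroblast primary co-culture was exposed to chemical for 24 h. ICAM-1 was then quantified by ELISA, and the data were fit bidirectionally against DMSO as the negative control and baseline.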

[6] = read-out: Interferon-gamma inducible Protein 10 (IP10), CXCL10 (gene 3627); test: BSK_KF3CT_IP10: BioMAP Diversity Plus: KF3CT Assay for Interferon-gamma inducible Protein 10 (IP10) Biomarker Activity (AID 2283068); details: primary human keratinocytes with fibroblasts; actives raise or lower the signal
Outline: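 ELISA read-out of IP-10 after 24 h chemical dosing of human skin primary co-culture (keratinocytes, foreskin fibroblasts). Gain or loss of signal relative to DMSO, bidirectional curve fit.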

[7] = BSK_KF3CT_SRB: Viability Assessment in the BioMAP Diversity Plus: KF3CT Assay (AID 2283069); details: primary human keratinocytes with fibroblasts;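 also: total protein by sulforhodamine B staining as a cytotoxicity measure; read 24 h after compound addition; fitted for both signal gain and loss against DMSO baseline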
Outline: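 Keratinocytes co-cultured with foreskin fibroblasts (human primary); chemical added, 24 h; fix 10% TCA, stain 0.1% SRB, A560. Bidirectional fit vs DMSO.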

[8] = read-out: Interleukin-1 alpha (IL1a), IL1A (gene 3552); test: BSK_KF3CT_IL1a: BioMAP Diversity Plus: KF3CT Assay for Interleukin-1 alpha (IL1a) Biomarker Activity (AID 2283070); details: primary human keratinocytes with fibroblasts; actives raise or lower the signal
Outline: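 Chemicals were dosed onto co-cultured human keratinocytes and foreskin fibroblasts, IL-1a was quantified by ELISA at 24 h, and activity was fitted in both directions relative to DMSO controls.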

[9] = read-out: TIMP metallopeptidase inhibitor 2 (TIMP2), TIMP2 (gene 7077); test: BSK_KF3CT_TIMP2: BioMAP Diversity Plus: KF3CT Assay for TIMP metallopeptidase inhibitor 2 (TIMP2) Biomarker Activity (AID 2283071); details: primary human keratinocytes with fibroblasts; actives raise or lower the signal
Outline: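 Human primary keratinocyte/foreskin fibroblast co-culture dosed with chemical and sampled at 24 h. TIMP-2 levels quantified by ELISA; bidirectional fitting against DMSO negative control as baseline.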

[10] = read-out: Matrix Metallopeptidase 9 (MMP9), MMP9 (gene 4318); test: BSK_KF3CT_MMP9: BioMAP Diversity Plus: KF3CT Assay for Matrix Metallopeptidase 9 (MMP9) Biomarker Activity (AID 2283074); details: primary human keratinocytes with fibroblasts; actives raise or lower the signal;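 as to AC50: MMP9 protein level quantified by ELISA in the co-culture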
Outline: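 Human keratinocyte/foreskin fibroblast co-culture; compound added; 24 h; MMP-9 by ELISA; bidirectional fit vs DMSO baseline.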

[11] = read-out: urokinase plasminogen activator (uPA), PLAU (gene 5328); test: BSK_KF3CT_uPA: BioMAP Diversity Plus: KF3CT Assay for urokinase plasminogen activator (uPA) Biomarker Activity (AID 2283075); details: primary human keratinocytes with fibroblasts; actives raise or lower the signal
Outline: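 ELISA readout of uPA, analyzed for signal gain or loss relative to DMSO, from a human primary keratinocyte–foreskin fibroblast co-culture measured 24 h after chemical treatment.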

CD40, CD40 (gene 958) = test: BSK_LPS_CD40: BioMAP Diversity Plus: LPS Assay for CD40 Biomarker Activity (AID 2283076); details: primary human HUVEC with PBMC; actives raise or lower the signal
Outline: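 Primary human umbilical vein endothelial cells co-cultured with peripheral blood mononuclear cells, LPS-stimulated, were dosed with chemical and read 24 h later. CD40 levels were measured by ELISA and fitted bidirectionally against DMSO as negative control and baseline.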

[12] = read-out: E-selectin (Homo sapiens) (UniProt P16581); test: BSK_LPS_Eselectin: BioMAP Diversity Plus: LPS Assay for Eselectin Biomarker Activity (AID 2283077); details: primary human HUVEC with PBMC; actives raise or lower the signal
Outline: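 Human umbilical vein endothelial cells co-cultured with peripheral blood mononuclear cells under LPS stimulation; E-selectin measured by ELISA 24 h after chemical dosing. Activity fitted bidirectionally against DMSO as negative control and baseline.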

[13] = read-out: Interleukin-8 (IL8), CXCL8 (gene 3576); test: BSK_LPS_IL8: BioMAP Diversity Plus: LPS Assay for Interleukin-8 (IL8) Biomarker Activity (AID 2283078); details: primary human HUVEC with PBMC; actives raise or lower the signal
Outline: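 Human umbilical vein endothelial cells co-cultured with PBMC were stimulated with LPS; IL-8 levels were measured by ELISA 24 h after chemical dosing. Activity was fitted bidirectionally against DMSO as negative control and baseline.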

[14] = read-out: Interleukin-1 alpha (IL1a), IL1A (gene 3552); test: BSK_LPS_IL1a: BioMAP Diversity Plus: LPS Assay for Interleukin-1 alpha (IL1a) Biomarker Activity (AID 2283080); details: primary human HUVEC with PBMC; actives raise or lower the signal
Outline: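 Human umbilical vein endothelial cells co-cultured with peripheral blood mononuclear cells were LPS-stimulated and exposed to test chemicals for 24 h. IL-1 alpha was quantified by ELISA, with bidirectional curve fitting against DMSO as the negative control and baseline.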

[15] = read-out: Monocyte Chemoattractant Protein-1 (MCP1), CCL2 (gene 6347); test: BSK_LPS_MCP1: BioMAP Diversity Plus: LPS Assay for Monocyte Chemoattractant Protein-1 (MCP1) Biomarker Activity (AID 2283081); details: primary human HUVEC with PBMC; actives raise or lower the signal;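 as to AC50: secreted MCP-1 protein quantified by ELISA in culture supernatant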
Outline: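 HUVEC plus PBMC co-culture (human primary cells, LPS system) exposed to test chemical for 24 h; MCP-1 measured by ELISA. Bidirectional curve fitting against DMSO baseline; parallel SRB total-protein staining flags overt cytotoxicity.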

[16] = BSK_LPS_PGE2: BioMAP Diversity Plus: LPS Assay for Prostaglandin E2 (PGE2) Biomarker Activity (AID 2283082); details: primary human HUVEC with PBMC; actives raise or lower the signal;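 as to AC50: secreted prostaglandin E2 measured by ELISA in LPS-stimulated co-culture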
Outline: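 HUVEC plus PBMC co-culture stimulated with LPS; secreted PGE2 quantified by ELISA 24 h after chemical dosing. Activity fitted bidirectionally against DMSO as negative control and baseline; parallel SRB total-protein staining served as cytotoxicity check.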

[17] = read-out: C-C motif chemokine 2 (Homo sapiens) (UniProt P13500); test: BSK_KF3CT_MCP1: BioMAP Diversity Plus: KF3CT Assay for Monocyte Chemoattractant Protein 1 (MCP1/CCL2) Biomarker Activity (AID 2283073); details: primary human keratinocytes with fibroblasts; actives raise or lower the signal
Outline: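 Human keratinocyte plus foreskin fibroblast primary co-culture exposed to chemical for 24 h. MCP-1 levels measured by ELISA. Bidirectional curve fitting relative to DMSO negative control as baseline.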

[18] = BSK_LPS_SRB: Viability Assessment in the BioMAP Diversity Plus: LPS Assay (AID 2283079); details: primary human HUVEC with PBMC;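 also: total protein by sulforhodamine B absorbance as a cytotoxicity measure; measured one day after compound addition; fitted in both directions against DMSO so loss or gain of signal counts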
Outline: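 Human umbilical vein endothelial cells co-cultured with PBMC (LPS system) were dosed for 24 h. Total protein was stained with 0.1% sulforhodamine B after 10% TCA fixation, read at 560 nm, and fitted bidirectionally against DMSO baseline.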

[19] = read-out: Transforming growth factor beta 1 (TGFb1), TGFB1 (gene 7040); test: BSK_KF3CT_TGFb1: BioMAP Diversity Plus: KF3CT Assay for Transforming growth factor beta 1 (TGFb1) Biomarker Activity (AID 2283072); details: primary human keratinocytes with fibroblasts; actives raise or lower the signal
Outline: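 Human keratinocyte plus foreskin fibroblast primary co-culture, dosed with chemical for 24 h. TGF-b1 quantified by ELISA. Activity fitted bidirectionally against DMSO negative control as baseline.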

Measured: AC50

Chain of E-selectin (Homo sapiens) (P16581 whole entry, looked up): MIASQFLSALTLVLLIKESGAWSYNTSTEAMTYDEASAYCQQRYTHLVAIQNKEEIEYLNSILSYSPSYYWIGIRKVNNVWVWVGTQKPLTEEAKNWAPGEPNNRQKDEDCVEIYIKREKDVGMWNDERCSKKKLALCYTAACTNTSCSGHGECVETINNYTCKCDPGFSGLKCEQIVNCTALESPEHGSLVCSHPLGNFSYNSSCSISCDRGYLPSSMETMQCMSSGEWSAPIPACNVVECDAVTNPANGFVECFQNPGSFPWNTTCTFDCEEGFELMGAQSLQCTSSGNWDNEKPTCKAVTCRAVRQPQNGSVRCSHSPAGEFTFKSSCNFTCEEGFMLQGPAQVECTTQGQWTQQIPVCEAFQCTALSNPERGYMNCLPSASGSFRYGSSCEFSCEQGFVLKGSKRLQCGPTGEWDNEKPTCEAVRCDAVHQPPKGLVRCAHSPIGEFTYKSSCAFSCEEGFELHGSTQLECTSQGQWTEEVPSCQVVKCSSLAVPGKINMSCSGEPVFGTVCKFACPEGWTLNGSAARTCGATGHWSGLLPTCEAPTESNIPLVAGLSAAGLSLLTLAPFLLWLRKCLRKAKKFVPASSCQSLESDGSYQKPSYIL

COC(=O)CCCCC(=O)OC
inactive: [1] | [2] | [3] | [4] | [5] | [6] | [7] | [8] | [9] | [10] | [11] | CD40, CD40 (gene 958) | [12] | [13] | [14] | [15] | [16]

Cc1cc(C)c(O)c(C)c1
active: [16] 2.97 µM
inactive: [1] | [2] | [3] | [4] | [5] | [6] | [7] | [8] | [9] | [17] | [10] | [11] | CD40, CD40 (gene 958) | [12] | [13] | [14] | [15]

Nc1cccc2c(N)cccc12
inactive: [2] | [4] | [5] | [6] | [7] | [8] | [9] | [10] | [11] | CD40, CD40 (gene 958) | [12] | [13] | [18] | [15]
active: [1] 16.3 µM | [3] 6.83 µM | [16] 12.9 µM

CCCCCCCCC(=O)O
inactive: [1] | [2] | [3] | [4] | [5] | [6] | [7] | [8] | [9] | [19] | [10] | [11] | CD40, CD40 (gene 958) | [12] | [13] | [14] | [15] | [16]

CCc1nn(C2CCCCC2)c2cc(C3(C#N)CCC(C(=O)O)CC3)ccc12 (stereo not drawn)
inactive: [5] | [7] | [8] | [16]
active: [1] 20 µM | [2] 8.18 µM | [3] 7.89 µM | [4] 5.35 µM | [6] 28.1 µM | [9] 11.5 µM | [10] 8.4 µM | [11] 11.3 µM | CD40, CD40 (gene 958) 2.51 µM | [12] 16.1 µM | [13] 20 µM | [18] 4.2 µM | [14] 1.15 µM | [15] 10.1 µM

C#C[C@]1(O)CC[C@H]2[C@@H]3CCC4=CC(=O)CC[C@@H]4[C@H]3CC[C@@]21C
active: [12] 6.29 µM | [13] 4.87 µM | [15] 8.06 µM | [16] 20 µM
inactive: [1] | [2] | [3] | [4] | [5] | [6] | [7] | [8] | [9] | [17] | [10] | [11] | CD40, CD40 (gene 958) | [14]

CC(C)(C)c1cccc(C(C)(C)C)c1O
inactive: CD40, CD40 (gene 958) | [12] | [13] | [15] | [16]
active: [1] 34.9 µM | [2] 35.9 µM | [3] 35.5 µM | [4] 36.6 µM | [5] 37.9 µM | [6] 37.5 µM | [7] 33.8 µM | [8] 31 µM | [9] 37.1 µM | [19] 36.1 µM | [10] 36.7 µM | [11] 39 µM

O=c1c(-c2ccc(O)cc2)coc2cc(O)ccc12
active: [10] 20 µM | [15] 20 µM
inactive: [1] | [2] | [3] | [4] | [5] | [6] | [7] | [8] | [9] | [19] | [17] | [11] | CD40, CD40 (gene 958) | [12] | [13]

CC#C[C@]1(O)CC[C@H]2[C@@H]3CCC4=CC(=O)CCC4=C3[C@@H](c3ccc(N(C)C)cc3)C[C@@]21C
active: [2] 26.1 µM | [4] 11.2 µM | [5] 20 µM | [10] 24.1 µM | CD40, CD40 (gene 958) 33.8 µM | [12] 30.5 µM | [13] 32.6 µM | [14] 31.3 µM | [15] 31.5 µM
inactive: [1] | [3] | [6] | [7] | [8] | [9] | [11] | [16]

CC(=O)CC(C)(C)O
inactive: [1] | [2] | [3] | [4] | [6] | [7] | [8] | [9] | [10] | [11] | CD40, CD40 (gene 958) | [12] | [13] | [15] | [16]

CCCCCCC(=O)O
inactive: [1] | [2] | [3] | [4] | [6] | [8] | [9] | [17] | [10] | [11] | CD40, CD40 (gene 958) | [12] | [13] | [18] | [15] | [16]

CC[C@H](c1ccc(O)cc1)[C@@H](CC)c1ccc(O)cc1
active: [1] 30.6 µM | [2] 31.2 µM | [4] 25 µM | [6] 26.5 µM | [7] 32.5 µM | [8] 32 µM | [9] 31.6 µM | [10] 19.4 µM | [11] 35 µM | CD40, CD40 (gene 958) 17.4 µM | [12] 33.8 µM | [13] 35.1 µM | [14] 31.3 µM | [15] 33.8 µM | [16] 38.1 µM
